Only some compounds are listed: those with a hit (about 2.8% of all), similar ones and a draw of the others.
HIF-2a block: HIF-2a inhibition. 786-0 RCC cells HIF-2a reporter, luciferase luminescence, overnight. inhibition, % at 18.8 µM. hit rate 0.72% among 360,000. AID 624352;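 active means inhibition of the luminescence signal of 40% or more relative to plate controls, in a single-dose primary screen at 18.75 µM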
TRPM1 prom inh: inhibitors of MITF-driven TRPM1 promoter in melanoma cells; AID 488899; SK-MEL-5 TRPM1 promoter luciferase, 24 h; hit rate 0.83% among 330,000; inhibition, % at 12.5 µM;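 active means mean inhibition across replicates of 60% or more, whatever share of single replicates reaches that level; inconclusive means some that reach 60%, reason not given; inactive means mean inhibition across replicates below 60%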
PAX8 reporter: inhibitors of PAX8 transcriptional activity in RMG-I cells | hit rate 1.2% among 360,000 | inhibition, % at 12.6 µM | RMG-I TPO-luciferase reporter, SteadyGlo, 24 h;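 active means mean replicate inhibition at least 60% with every replicate also reaching 60%; inconclusive means only one of the two criteria is met; inactive means mean below 60% and not all replicates reaching 60%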;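 further: luciferase light reporting Pax8 driven TPO promoter activity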
Shn3 3UTR inh: reduces Shn3 3'UTR luciferase signal in osteoblasts; Clone20 osteoblast Shn3 3'UTR firefly luciferase, 24 h; hit rate 0.52% among 360,000; AID 588674; inhibition, % at 12.5 µM;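 active means mean inhibition of at least 75% with every replicate also reaching 75%; inconclusive means mean inhibition at least 75% but some replicate below; inactive means mean inhibition below 75%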
Peg3 promoter: inhibitors of Peg3 promoter. hit rate 1.7% among 360,000. HeLa PEG-Prom luciferase reporter, luminescence, overnight. AID 588405. inhibition, % at 20 µM;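 active means inhibition of at least 50% at 20 µM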
LMP1 NFkB inh: Epstein-Barr LMP1 NF-kappaB reporter inhibition; LMP1-induced NF-kappaB luciferase reporter cells, luminescence; inhibition, % at 12.5 µM; hit rate 0.69% among 350,000; AID 504558; in the data active means inhibition above about 41%; inconclusive means no clear call, values can overlap the other calls
A number is an active result; – = inactive; ? = inconclusive; · = no result shown.

SMILES	HIF-2a block	TRPM1 prom inh	PAX8 reporter	Shn3 3UTR inh	Peg3 promoter	LMP1 NFkB inh
CCOc1ccc(/C=C2\SC(=S)N(CCC(=O)N(CCO)c3ccccc3)C2=O)cc1	57	–	–	–	–	–
N=c1c(-c2nc3ccccc3[nH]2)cc(C(=O)c2ccco2)nn1-c1ccccc1	–	–	–	–	–	–
COc1ccc(C)cc1Nc1n[n+](-c2ccccc2)c(-c2c(OC)ccc3ccccc23)s1	–	66.4	84.2	–	56.5	44.2
COc1ccc(C(CNC(=O)c2ccc(S(=O)(=O)N3CC(C)CC(C)C3)cc2)N(C)C)cc1 (centres undefined)	–	–	–	–	71	–
Cc1ccc(S(=O)(=O)N(C)C[C@H]2Oc3c(NC(=O)c4cc(C)nn4C)cccc3C(=O)N([C@@H](C)CO)C[C@H]2C)cc1	·	·	–	·	·	·
c1ccc2nc(-c3ccc(N4CCOCC4)cc3)ccc2c1	–	–	·	–	–	66.2
O=C([C@H]1[C@H](CO)[C@H]2Cn3c(ccc(-c4ccccc4)c3=O)[C@H]2N1CCC(F)(F)F)N1CCOCC1	·	·	–	·	·	·
O=C(Nc1cccc(O)c1)C(Cc1ccccc1)N1C(=O)c2cccc3cccc(c23)C1=O (centres undefined)	–	–	–	–	65.9	–
O=C(CSc1nnc(Nc2ccccc2)s1)NC1CCS(=O)(=O)C1 (centres undefined)	–	–	–	90	–	–
Cc1ccc(C=Nc2ccccc2C(N)=O)o1	–	–	–	–	–	–
CCOC(=O)c1cnc2c(cnn2C)c1NCCC#N	–	–	–	–	–	–
Oc1ccc(C[C@H]2CNC(=S)N2CC2CCCN2C[C@H](Cc2ccccc2)N2C[C@H](Cc3ccc(O)cc3)N(CC3CCCCCC3)C2=S)cc1 (some centres undefined)	–	–	72.5	–	–	–
Clc1cccc(Nc2nc(-c3ccncc3)nc3ccccc23)c1	–	–	–	–	83	–
CC(=O)OCC(=O)[C@H]1CC[C@H]2[C@@H]3CCC4=CC(=O)CC[C@]4(C)[C@H]3CC[C@]12C	–	–	–	–	–	–
O=C(Cc1csc(Nc2nc(=S)[nH]c3ccccc23)n1)N1CCN(c2cccc(C(F)(F)F)c2)CC1	–	–	–	–	80	–
CC(C)(C)C(=O)/C=c1\s/c(=C\c2ccc(-c3ccc([N+](=O)[O-])cc3)o2)c(=O)n1CC(=O)NC(N)=O	–	–	–	–	55	–
C[C@H](CO)N1C[C@H](C)[C@H](CN(C)S(=O)(=O)c2ccc(Cl)cc2)OCCCC[C@H](C)Oc2ccc(NC(=O)Nc3ccc4c(c3)OCO4)cc2C1=O	·	·	–	·	·	·
CN(C)CC(C)(C)CNS(=O)(=O)c1ccc(OC(F)(F)F)cc1	–	–	–	–	–	46.6
COc1ccc(-c2cn3nc(C)c(C)nc3n2)cc1OC	–	–	–	–	–	–
COc1ccc(-c2ccc([C@H]3[C@H](C#N)N[C@H]3CO)cc2)cc1	·	·	–	·	·	·
C[C@H]1CN([C@@H](C)CO)S(=O)(=O)c2ccc(C#CCC3CCCC3)cc2O[C@H]1CN(C)C(=O)CN(C)C	·	·	64	·	·	·
NS(=O)(=O)c1ccc(CCNC(=O)c2ccc(C#CC3(O)CCCCC3)cc2)cc1	–	–	?	–	87	–
COc1cccc(C(=O)Nc2ccc3c(c2)C(=O)N(C)C[C@@H](OC)[C@H](C)CN(CCc2ccccc2)[C@H](C)CO3)c1	·	·	71	·	·	·
COc1cccc(OCCCn2cc(/C=C3/C(=N)N4C=C(C)SC4=NC3=O)c3ccccc32)c1	–	–	–	–	–	–
Cc1ccc(C)c(NC(=S)NC(NC(=O)Cc2cccc3ccccc23)C(Cl)(Cl)Cl)c1 (centres undefined)	–	77	·	–	94	–
SMILES	HIF-2a block	TRPM1 prom inh	PAX8 reporter	Shn3 3UTR inh	Peg3 promoter	LMP1 NFkB inh
O=C(Nc1ccccc1)N[C@@H]1CC[C@@H](CCNS(=O)(=O)c2cccc(F)c2)O[C@@H]1CO	·	·	–	·	·	·
C[C@H](CO)N1C[C@H](C)[C@H](CN(C)Cc2ccc(C(=O)Nc3ccccc3N)cc2)Oc2ccc(NS(=O)(=O)c3ccccc3)cc2C1=O	·	·	–	·	·	·
CNC[C@@H]1OCCCC[C@@H](C)Oc2ccc(NC(=O)NC3CCCCC3)cc2C(=O)N([C@@H](C)CO)C[C@H]1C	·	·	–	·	·	·
CN(C)CCCNC(=O)[C@H]1[C@H](CO)[C@H]2Cn3c(ccc(-c4ccccc4)c3=O)[C@H]2N1C	·	·	–	·	·	·
O=C(C[C@H]1C[C@@H]2c3cc(NC(=O)C4CCC4)ccc3O[C@@H]2[C@@H](CO)O1)NCc1ccncc1	·	·	–	·	·	·
CCC[C@@H](CN1CCC[C@H]1CN1C(N)=NC[C@H]1C(C)C)N1C[C@@H]([C@H](C)CC)N(CCCC2CCCC2)C1=N	–	–	–	–	–	–
CC(C)(O)C#Cc1ccc([C@@H]2C[C@H]3CN(c4ccccc4)C(=O)[C@]34CCCN24)s1	–	–	?	95	103	54
COc1ccc(CN(C)C[C@@H]2Oc3ccc(NC(=O)Cn4cnnn4)cc3CC(=O)N([C@@H](C)CO)C[C@H]2C)cc1	·	·	–	·	·	·
CCCCCCN(C(=O)CCCCCN1C(=O)NC(c2ccc(-c3ccccc3)cc2)C(C(=O)OCc2ccccc2)=C1C)C(C(=O)NCCCC)c1ccccc1 (centres undefined)	·	·	–	·	·	·
Cc1ccc(-c2ccc([C@H]3[C@H]4CN(S(=O)(=O)c5cccc(C)c5)CCCCN4[C@H]3CO)cc2)cc1	·	·	–	·	·	·
CC(CCCC(C)(C)O)NC(=O)c1cc(COc2ccc3ncccc3c2)on1 (centres undefined)	–	–	–	89.9	–	–
COc1ccc(CCNC(=O)c2ccccc2NC(=O)CN2CCN(c3ccccc3O)CC2)cc1	–	–	–	–	52	–
CC(=O)c1ccc(OCC(O)CN2CCN(CCN3C(=O)c4cccc5cccc(c45)C3=O)CC2)cc1 (centres undefined)	–	–	–	–	50	–
CC(C)C[C@H]1CNC(=S)N1C[C@H]1CCCN1C[C@H](Cc1ccccc1)N1C[C@H](Cc2ccc(O)cc2)N(CC2CCCCCC2)C1=S	–	·	–	–	99	·
Cc1cc(N=Cc2c(O)n(-c3ccc(C)c(C)c3)c(=O)c3ccccc23)no1	·	·	–	·	·	·
Oc1ccccc1N=Nc1ccccc1O	–	–	–	–	–	67

Screening results deposited in PubChem BioAssay by several laboratories.
